PubChem BioAssay AID743171 (National Center for Advancing Translational Sciences (NCATS), 2013)
Values joined by “and” are separate entries in the source; they are usually repeats but may differ in a detail not shown here. Equal values may be shown once. Results filed as inconclusive are left out. A number with no mark means an inactive call. Active and inactive are the calls of the source. The call rests on the fitted dose curve; in most records, active means well fitted inhibition curve with a large enough effect; inconclusive means small, poorly fitted or top-dose-only effect; inactive means flat fitted curve, though single readings scatter.

target: 15-hydroxyprostaglandin dehydrogenase [NAD(+)] (Homo sapiens) (UniProt P15428); assay: Extended Characterization of HPGD Inhibitors: Activity in Primary Assay (HPGD); settings: recombinant HPGD, NADH fluorescence, PGE2 substrate; series mostly up to 57.1 µM; activity, negative = inhibition: at the top concentration
Excerpt: The central role of HPGD is to inactivate prostaglandins such as prostaglandin E2 (PGE2) or prostaglandin D2 (PGD2). These prostaglandins are involved in a number of processes, including inflammation, differentiation, and cellular signaling, which makes HPGD an important target for pharmacological intervention. Inhibition of 15-PGDH (HPGD) activity was screened by utilizing prostaglandin as an electron donor and NAD+ as an electron acceptor/cofactor. An increase in the fluorescence intensity due to conversion of NAD+ to NADH was used to measure the enzyme activity. All compounds were screened using a qHTS approach, where compounds are assayed using at least seven concentrations to generate concentration-response curves for every compound. Briefly, qHTS uses an inter-plate dilution method where the first plate contains the highest concentration of a set of compounds in DMSO, while subsequent plates contain the same compounds in the same well locations, but at successive lower concentrations. NIH Chemical Genomics Center [NCGC] NIH Molecular Libraries Probe Centers Network [MLPCN] MLPCN Grant: MH084681 Assay Submitter (PI): Structural Genomics Consortium
Three uL of enzyme (20 nM final concentration) were dispensed to 1536-well Greiner black solid bottom plates. Compounds (23 nL) were transferred via Kalypsys PinTool. The plates were incubated for 15 min at room temperature, and then 1 uL of substrate/cofactor solution (Substrate/cofactor solution: 1 mM NAD+ and 30 uM prostaglandin (Sigma, prostaglandin E2, #P5640)) were added to start the reaction. The plates were immediately transferred to and read 4 times every 30 seconds on a ViewLux High-throughput CCD imager (Perkin-Elmer) using 340 nm excitation and 450 nm emission fluorescence protocol. The fluorescence intensity difference between the last and the first time points, normalized against controls, was used to compute reaction progress.

Chain of 15-hydroxyprostaglandin dehydrogenase [NAD(+)] (Homo sapiens) (P15428 whole entry, looked up): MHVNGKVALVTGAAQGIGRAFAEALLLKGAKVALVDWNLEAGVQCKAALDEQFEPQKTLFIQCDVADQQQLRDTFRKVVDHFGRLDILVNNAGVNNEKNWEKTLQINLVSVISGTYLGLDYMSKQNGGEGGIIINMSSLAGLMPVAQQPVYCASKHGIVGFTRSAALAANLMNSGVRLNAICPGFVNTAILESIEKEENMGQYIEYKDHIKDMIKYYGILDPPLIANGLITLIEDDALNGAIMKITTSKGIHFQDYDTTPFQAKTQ

Compound	Potency	activity, negative = inhibition [%]
Cc1cc(-c2nnc3n2CCCCC3)c(C)n1-c1cccc2ccccc12	54.1 nM (active) and 108 nM (active)	–
Cc1cc(-c2nnc3n2CCCCC3)c(C)n1-c1cccc(Cl)c1	34.1 nM (active)	–
Cc1cccc(-n2cnc3cc(C(=O)N4CCC(C#N)CC4)ccc32)c1	19200 nM (active)	–
Cc1cccc(-n2cnc3cc(C(=O)N4CCCCC4)ccc32)c1	34.1 nM (active) and 19.2 nM (active)	–
O=C(c1ccc2c(c1)ncn2-c1cccc(Cl)c1)N1CCCCC1	12.1 nM (active)	–
Cc1cccc(-n2cnc3cc(C(=O)N4CCCC4)ccc32)c1	383 nM (active)	–
O=C(c1ccc2c(c1)ncn2-c1ccccc1)N1CCCCC1	21.5 nM (active)	–
COc1ccccc1-n1cnc2cc(C(=O)N3CCCCC3)ccc21	27.1 nM (active)	–
COc1ccc(CSc2nc3ncc(Br)cc3[nH]2)cc1F	85.7 nM (active)	–
Fc1cccc(CSc2nc3ncc(Br)cc3[nH]2)c1	341 nM (active)	–
COc1cccc(-n2cnc3cc(C(=O)N4CCCCC4)ccc32)c1	19.2 nM (active)	–
Cc1cc(-c2nnc3n2CCCCC3)c(C)n1-c1ccc(Br)cc1	48.2 nM (active)	–
Cc1cc(-c2nnc3n2CCCCC3)c(C)n1-c1cccc(C(F)(F)F)c1	48.2 nM (active)	–
Cc1cc(-c2nnc3n2CCCCCCC3)c(C)n1-c1ccccc1	383 nM (active)	–
FC(F)(F)c1ccc(-c2nc(-c3nnc4n3CCCCC4)c(C(F)(F)F)o2)cc1	–	-16
CC(C)(C)c1ccc(CSc2nc3ncc(Br)cc3[nH]2)cc1	–	-15.2
COc1ccc(-n2cnc3cc(C(=O)N4CCCCC4)ccc32)cc1	19.2 nM (active)	–
CC(C)c1cccc(-n2cnc3cc(C(=O)N4CCCCC4)ccc32)c1	68.1 nM (active)	–
c1ccc(-n2ccc(-c3nnc4n3CCCCC4)c2)cc1	607 nM (active)	–
Cc1cc(-c2nnc3n2CCCCC3)c(C)n1-c1ccncc1	383 nM (active)	–
c1ccc(-n2cc(-c3nnc4n3CCCCC4)cn2)cc1	3830 nM (active)	–
CCCCn1cnc2cc(C(=O)N3CCCCC3)ccc21	68.1 nM (active)	–
Cc1cccc(-n2cnc3cc(C(=O)NC4CCCCC4)ccc32)c1	3040 nM (active)	–
Cc1cccc(-n2cnc3cc(C(=O)NC4CCCC4)ccc32)c1	961 nM (active)	–
Cc1cccc(-n2cnc3cc(C(=O)N4CCCC(C(F)(F)F)C4)ccc32)c1 (stereo not given)	68.1 nM (active)	–
O=[N+]([O-])c1cccc(CSc2nc3ncc(Br)cc3[nH]2)c1	68.1 nM (active)	–
c1ccc(-n2cc(-c3nnc4n3CCCCC4)c3ccccc32)cc1	681 nM (active)	–
Cc1cccc(-n2cnc3cc(C(=O)N4CCOCC4)ccc32)c1	3040 nM (active)	–
O=C(c1ccc2c(c1)ncn2-c1ccc(Cl)cc1)N1CCCCC1	21.5 nM (active)	–
Cc1cc(-c2nnc3n2CCCCC3)c(C)n1-c1ccccn1	1080 nM (active)	–
